This note sets out measurements from PubChem BioAssay (EPA / NIEHS).

Molecules are shown by their SMILES. Calls of active or inactive are those of the source. Rule for the calls: active = hit-call score of the fitted dose curve at least 0.9, where 1 is the maximum; inactive = score below 0.9.

Experiment [1] in a line: CCTE_Padilla_ZF_Score.Swim_bladder: CCTE's 144 Hour Post-fertilization zebrafish Assay Score for Swim Bladder Malformation, Padilla Lab (AID 2284408). In a few lines: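 Wild-type zebrafish embryos, one per well in 10% Hanks', dosed at 6–8 hpf, sealed, reared at 26C and rinsed at 5 dpf. Blinded assessors scored uninflated swim bladder by stereomicroscopy at 6 dpf, relative to DMSO.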

A short description of experiment [2]: CCTE_Padilla_ZF_Score.Position: CCTE's 144 Hour Post-fertilization zebrafish Assay Score for Position, Padilla Lab (AID 2284409). The method, boiled down: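 Wild-type zebrafish embryos (with chorions) exposed singly from 6–8 hpf in sealed wells of Hanks' solution at 26C, rinsed at 5 dpf. At 6 dpf, blinded assessors scored abnormal water-column position by brightfield stereomicroscopy, relative to DMSO.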

Experiment [3] is described as follows: CCTE_Padilla_ZF_Score.Living: CCTE's 144 Hour Post-fertilization zebrafish Assay Score for Viability, Padilla Lab (AID 2284410).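 Note: larval death at 6 dpf judged by absent heartbeat or coagulation.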 The method, boiled down:
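Wild-type zebrafish embryos were exposed singly from 6–8 hpf in sealed wells of Hanks' solution at 26C, then rinsed at 5 dpf. At 6 dpf, blinded assessors scored mortality (no heartbeat or coagulation) by stereomicroscopy, fitted against DMSO.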

A short description of experiment [4]: CCTE_Padilla_ZF_Score.General: CCTE's 144 Hour Post-fertilization zebrafish Assay Score for General Malformation, Padilla Lab (AID 2284411). In a few lines:
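Wild-type zebrafish embryos were plated singly at 6-8 hpf in 10% Hanks' and exposed in sealed wells at 26C until rinsed on 5 dpf. At 6 dpf two blinded assessors scored mortality, hatching and malformations by stereomicroscopy; gain-of-signal versus DMSO.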

Experiment [5] in a line: CCTE_Padilla_ZF_Score.Tail: CCTE's 144 Hour Post-fertilization zebrafish Assay Score for Tail Malformation, Padilla Lab (AID 2284414). In a few lines:
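Wild-type zebrafish embryos, one per well in 200 uL 10% Hanks', dosed at 6-8 hpf, sealed, and kept at 26 C on a 14:10 h light cycle. Chemical was rinsed out at 5 dpf. Blinded brightfield scoring of tail defects followed at 6 dpf.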

Experiment [6] can be described thus: CCTE_Padilla_ZF_Score.Blood_pooling: CCTE's 144 Hour Post-fertilization zebrafish Assay Score for Blood Pooling, Padilla Lab (AID 2284415). In a few lines:
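Wild-type outbred zebrafish embryos, one per well in 10% Hanks', exposed from 6–8 hpf in sealed plates at 26C on 14:10 h light:dark, rinsed at 5 dpf. Blinded stereomicroscope scoring of blood pooling at 6 dpf; gain-of-signal versus DMSO.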

A short description of experiment [7]: CCTE_Padilla_ZF_Score.Any: CCTE's 144 Hour Post-fertilization zebrafish Assay Score for Any Mortality or Malformation, Padilla Lab (AID 2284416). In a few lines:
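Wild-type zebrafish embryos with chorions, one per well in 10% Hanks' from 6–8 hpf, dosed in sealed plates at 26 C, 14:10 h light:dark; rinsed at 5 dpf; blinded scoring at 6 dpf for death or malformation, versus DMSO.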

Another experiment has as its system TTR (gene 7276). The experiment is described as follows: CCTE_GLTED_hTTR_0.125uM: CCTE's human Transthyretin (hTTR) Inhibition Assay, with 0.125uM TTR, Great Lakes Toxicology and Ecology Division (GLTED) Lab (AID 2284431).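 Note: hits lower the fluorescence signal relative to DMSO baseline.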 In a few lines:
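Cell-free displacement of ANSA probe from 0.125uM TTR after 2 h incubation with chemical. Fluorescence read at 380 nm excitation/475 nm emission; loss of signal relative to DMSO indicates T4-site displacement.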

Turning to `FC(F)(F)C(F)(F)C(F)(F)C(F)(F)C(F)(F)C(F)(F)CCS`, the compound was classed as inactive in experiment [1], in experiment [2], in experiment [3], in experiment [4], in experiment [5] and in experiment [6]. The compound was called inactive in experiment [7].
`Nc1ccc([N+](=O)[O-])cc1O`: the result in experiment [4] was inactive.
Turning to `O=C(O)C(F)(F)C(F)(F)C(F)(F)C(F)(F)F`, the call in experiment [1], in experiment [2], in experiment [3], in experiment [4], in experiment [5] and in experiment [6] was inactive. The call in experiment [7] was inactive.
Consider `C=C(C)C(=O)OCC(F)(F)C(F)(F)C(F)(F)F`, for which the result in experiment [1], in experiment [2], in experiment [3], in experiment [4], in experiment [5] and in experiment [6] was inactive. The compound was called inactive in experiment [7].
Turning to `CCO[Si](CCC(F)(F)C(F)(F)C(F)(F)C(F)(F)C(F)(F)C(F)(F)F)(OCC)OCC`, the outcome in experiment [1], in experiment [2], in experiment [3], in experiment [4], in experiment [5] and in experiment [6] was inactive. In experiment [7], the result was inactive.
Consider `OCC(F)(F)C(F)(F)C(F)(F)C(F)(F)C(F)(F)C(F)F`, for which the compound was classed as inactive in experiment [1], in experiment [2], in experiment [3], in experiment [4], in experiment [5] and in experiment [6]. In addition, the call in experiment [7] was inactive.
Take `C=C(C)C(=O)OCC(F)(F)C(F)(F)C(F)(F)C(F)(F)C(F)(F)C(F)(F)C(F)(F)F`: the compound was classed as inactive in experiment [1], in experiment [2], in experiment [3], in experiment [4], in experiment [5] and in experiment [6]. Also, the call in experiment [7] was inactive.
Consider `Oc1ccc(Nc2ccccc2)cc1`, for which the outcome in experiment [4] was inactive.
Take `FC(F)(F)C(F)(F)C(F)(F)C(F)(F)C(F)(F)C(F)(F)C(F)(F)Br`: the call in experiment [1], in experiment [2], in experiment [3], in experiment [4], in experiment [5] and in experiment [6] was inactive. Besides, the outcome in experiment [7] was inactive.
As for `O=C(O)C(F)(F)C(F)(F)C(F)(F)C(F)(F)C(F)(F)C(F)(F)C(F)(F)C(F)(F)C(F)(F)C(F)F`, the compound was classed as inactive in experiment [1], in experiment [2], in experiment [5] and in experiment [6]. Moreover, the figures for the AC50 in experiment [3], in experiment [4] and in experiment [7] were 17.5 µM (active), 15.8 µM (active) and 15 µM (active), respectively.
On to `CCCCCCCCCCCCCCCC[N+](C)(C)Cc1ccccc1`, for which, in experiment [4], the result was inactive.
The same measure, in the same setting: the value for `CCCCCCC(C)OC(=O)CCCCC(=O)OC(C)CCCCCC` (stereo not given) was “inactive”.
Take `OCCCC(F)(F)C(F)(F)C(F)(F)F`: the call in experiment [1], in experiment [2], in experiment [3], in experiment [4], in experiment [5] and in experiment [6] was inactive. In experiment [7], the compound was called inactive.
With `O=S(=O)(OCC(F)F)C(F)(F)F`, the result in experiment [1], in experiment [2], in experiment [3], in experiment [4], in experiment [5] and in experiment [6] was inactive. In experiment [7], the outcome was inactive.
As for `CC(Cc1ccc(O)c(O)c1)C(C)Cc1ccc(O)c(O)c1` (stereo not given), in the experiment with TTR (gene 7276), the AC50 is 0.0909 µM (active).
Consider `FC(F)(F)C(F)(F)C(F)(F)N(C(F)(F)C(F)(F)C(F)(F)F)C(F)(F)C(F)(F)C(F)(F)F`, for which the result in experiment [1], in experiment [2], in experiment [3], in experiment [4], in experiment [5] and in experiment [6] was inactive. The compound was called inactive in experiment [7].
Regarding `NC(=O)C(F)(F)C(F)(F)C(F)(F)C(F)(F)F`, the compound was called inactive in experiment [1], in experiment [2], in experiment [3], in experiment [4], in experiment [5] and in experiment [6]. For the same compound, the call in experiment [7] was inactive.
On to `O=C(CC(=O)C(F)(F)C(F)(F)F)C(F)(F)F`, for which the result in experiment [1], in experiment [2], in experiment [3], in experiment [4], in experiment [5] and in experiment [6] was inactive. In addition, in experiment [7], the outcome was inactive.
In the case of `CCCCC(CC)COP(=O)(O)OCC(CC)CCCC` (stereo not given), in the experiment with TTR (gene 7276), the AC50 was 5.44 µM (active).
In the case of `O=P(O)(O)OCCC(F)(F)C(F)(F)C(F)(F)C(F)(F)C(F)(F)C(F)(F)F`, the outcome in experiment [1], in experiment [2], in experiment [3], in experiment [4], in experiment [5] and in experiment [6] was inactive. Moreover, the compound was called inactive in experiment [7].
`OCC(F)(F)C(F)(F)C(F)(F)F`: the outcome in experiment [1], in experiment [2], in experiment [3], in experiment [4], in experiment [5] and in experiment [6] was inactive. The compound was classed as inactive in experiment [7].
As for `OCCCC(F)(F)C(F)(F)C(F)(F)C(F)(F)C(F)(F)C(F)(F)C(F)(F)F`, the half-maximal activity concentration (AC50) in experiment [1] is 88.1 µM (active); in experiment [7] it was 38.7 µM (active). Moreover, the compound was classed as inactive in experiment [2], in experiment [3], in experiment [4], in experiment [5] and in experiment [6].
Take `CCCCNc1ccccc1`: the outcome in experiment [4] was inactive.
As for `c1ccc(B(c2ccccc2)c2ccccc2)cc1`, in the experiment with TTR (gene 7276), the AC50 is 1.6 µM (active).
Turning to `O=C(Cl)C(F)(F)C(F)(F)C(F)(F)C(F)(F)C(F)(F)C(F)(F)C(F)(F)C(F)(F)F`, the call in experiment [1], in experiment [2], in experiment [3], in experiment [5] and in experiment [6] was inactive. Besides, the AC50 in experiment [4] was 11.4 µM (active); in experiment [7] it was 29.4 µM (active).
Take `OCC(F)(F)C(F)(F)C(F)(F)C(F)(F)C(F)(F)C(F)(F)F`: the compound was called inactive in experiment [1], in experiment [2], in experiment [4] and in experiment [5]. Besides, the AC50 was 88 µM (active) in experiment [3], 93.7 µM (active) in experiment [6] and 80.5 µM (active) in experiment [7].
Consider `CC(C)(C)C(=O)CC(=O)C(F)(F)C(F)(F)C(F)(F)F`, for which the AC50 in experiment [1] is 27 µM (active); in experiment [2] it was 29 µM (active); in experiment [3], 32.8 µM (active); in experiment [4], 26.4 µM (active); in experiment [7], 26.6 µM (active). Moreover, the outcome in experiment [5] and in experiment [6] was inactive.
As for `Cc1ccc(S(=O)(=O)NCl)cc1`, in the experiment on TTR (gene 7276), the AC50 is 44.5 µM (active).
Consider `O=C(O)C(F)(OC(F)(F)C(F)(OC(F)(F)C(F)(F)C(F)(F)F)C(F)(F)F)C(F)(F)F` (stereo not given), for which the result in experiment [1], in experiment [2], in experiment [3], in experiment [4], in experiment [5] and in experiment [6] was inactive. For the same compound, the result in experiment [7] was inactive.
With `CCCCCCS`, the call in experiment [4] was inactive.
